The full list was thinned out, with hits kept by preference.
HT1080 IDH1KD tx – qHTS for induction of synthetic lethality in tumor cells producing 2HG: qHTS for the HT-1080-IDH1KD cell line; Potency, µM (top dose mostly 46.1 µM), without a hit: top-dose activity, negative = toxicity, actives largely listed as cytotoxic; 360,000 compounds, 2% hits; HT-1080 IDH1 knockdown viability, ATP luminescence, 48 h;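 also: potency is read from the fitted curve at half-maximal effect; 0% = DMSO wells and -100% = cell-free medium wells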
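Luminescent ATP read-out (CellTiter-Glo, 10 min at room temperature) after 48 h compound exposure at 37 °C gave viability of IDH1-knockdown HT-1080 cells. Activity was normalised to DMSO and cell-free wells, then fitted as concentration-response curves.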
TDP1 cell noCPT – qHTS for Inhibitors of human tyrosyl-DNA phosphodiesterase 1 (TDP1): qHTS in cells in absence of CPT | DT40 Tdp1-/- hTDP1 cells, no CPT, ATP luminescence, 48 h | Potency, µM (top dose mostly 46.2 µM), for inactives: at the top dose activity change, negative = growth inhibition, usual class: inhibitors | 420,000 compounds, 15% hits; also: potency is read from the fitted curve at half-maximal effect; nearly all actives have a fitted effect of over 55% in size
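Readout: luminescence from CellTiter-Glo after 30 min in the dark at RT. Cells: DT40 Tdp1-/- with stable hTDP1, 400/well. Exposure: compounds alone, ≥48 hr, 37 °C.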
TDP1 cell CPT – qHTS for Inhibitors of human tyrosyl-DNA phosphodiesterase 1 (TDP1): qHTS in cells in presence of CPT | 420,000 compounds, 12% hits | Potency, µM (doses to about 46.2 µM), inactives show at the top dose activity change, negative = growth inhibition, usual class: inhibitors | chicken DT40 Tdp1-/-;hTDP1 cells + 20 nM CPT, ATP luminescence, 48 h; also: potency is read from the fitted curve at half-maximal effect; nearly all actives have a fitted effect of over 55% in size
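Chicken DT40 Tdp1-/- cells stably complemented with human TDP1 were seeded at 400 cells/well in medium containing 20 nM camptothecin, exposed to pin-transferred compounds, and grown at 37 °C for at least 48 hr. Viability was read as ATP luminescence.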
IL-1B inflam inh – qHTS for Inhibitors of Inflammasome Signaling: IL-1-beta AlphaLISA Primary Screen | AID 743279, 2014 | 360,000 compounds, 4.7% hits | activity change, % at 57.5 µM | THP-1 LPS/ATP IL-1B secretion, AlphaLISA, 16 h; hits give low values; in the data active = activity change below about -50%; inconclusive = mostly about -30% to -49%
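THP-1 cells pretreated 1 hr with compounds (up to 57.5 uM final), then stimulated with LPS (250 ng/mL final) plus ATP (1.25 mM final); secreted IL-1B measured by AlphaLISA after 16 hr, decreased signal indicating inhibition.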
ALOX12 inh – Primary qHTS assay for inhibitors of human arachidonate 12S-lipoxygenase (ALOX12): Round 2. Polyunsaturated fatty acid lipoxygenase ALOX12 (Homo sapiens), P18054. purified 12hLO, xylenol orange hydroperoxide absorbance. Potency, µM (titrated, usually from 108 µM), without a hit: at the top dose activity change, negative = inhibition, hits mostly inhibitors. 580,000 compounds, 1.1% hits. AID 1671190, 2021; also: potency is read from the fitted curve at half-maximal effect
Target sequence (P18054 whole entry, looked up): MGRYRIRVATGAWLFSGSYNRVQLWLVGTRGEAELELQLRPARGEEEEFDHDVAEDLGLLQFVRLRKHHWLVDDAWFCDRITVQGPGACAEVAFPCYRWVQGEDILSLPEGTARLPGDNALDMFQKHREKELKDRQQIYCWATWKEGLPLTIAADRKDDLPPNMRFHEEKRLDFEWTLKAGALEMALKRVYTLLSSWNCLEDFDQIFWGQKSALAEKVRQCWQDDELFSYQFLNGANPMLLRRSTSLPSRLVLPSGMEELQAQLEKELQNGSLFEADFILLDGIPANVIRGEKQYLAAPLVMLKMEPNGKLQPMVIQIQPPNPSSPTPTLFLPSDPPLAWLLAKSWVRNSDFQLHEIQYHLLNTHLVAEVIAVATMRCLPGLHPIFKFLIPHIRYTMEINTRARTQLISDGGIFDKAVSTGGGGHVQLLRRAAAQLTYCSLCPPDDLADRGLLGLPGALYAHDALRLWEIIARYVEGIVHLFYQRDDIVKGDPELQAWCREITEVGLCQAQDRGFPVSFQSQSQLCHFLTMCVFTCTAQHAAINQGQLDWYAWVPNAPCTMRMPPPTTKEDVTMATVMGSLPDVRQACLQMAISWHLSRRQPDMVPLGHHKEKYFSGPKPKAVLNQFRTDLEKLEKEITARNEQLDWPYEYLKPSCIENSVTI
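Purified human 12hLO at 150 nM in 25 mM Hepes, 0.01% Triton X-100, pH 7.0, preincubated 15 min at room temperature with compound. Reaction started with 40 uM arachidonic acid, 30 min at room temperature. Hydroperoxide measured by Fe-xylenol orange, 573/405 nm absorbance ratio.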
HT1080-NT tox – qHTS for induction of synthetic lethality in tumor cells producing 2HG: qHTS for the HT-1080-NT fibrosarcoma cell line | HT-1080-NT fibrosarcoma viability, CellTiter-Glo ATP luminescence, 48 h | Potency, µM (titrated, usually from 46.1 µM), inactives show top-dose activity, negative = less viability, hits mostly cytotoxic | 360,000 compounds, 1.6% hits;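 also: NT is the 2HG producing partner of a matched IDH1 knockdown line; potency is read from the fitted curve at half-maximal effect; 0% = DMSO-treated cells and -100% = media-only wells without cells; nearly all actives have a fitted effect of over 55% in size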
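Compounds were tested in concentration-response format on HT-1080-NT cells for 48 hours at 37 degrees C. Cell viability came from CellTiter-Glo luminescence; curves were classified by r2, response magnitude and activity.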
An asterisk follows results filed as active; i = inactive; ? = inconclusive; nt = not tested or not shown; ! = a repeat was not active; [ ] = remark or other dose. Unless noted, calls follow the shape of the dose curve; as a rule, active = well fitted curve in the direction sought with a large enough effect; inconclusive = small, poorly fitted or top-dose-only effect, or another doubt; inactive = no such curve, though single readings can be large; an effect the other way counts as inactive or inconclusive. Unless noted, % is scaled to controls: 0 for no effect and ±100 for the full control effect.

SMILES	HT1080 IDH1KD tx	TDP1 cell noCPT	TDP1 cell CPT	IL-1B inflam inh	ALOX12 inh	HT1080-NT tox
Cn1nc(C(=O)Nc2sc3c(c2C#N)CCCC3)c(Cl)c1C(F)(F)F	nt	nt	nt	nt	8%	nt
Cc1ccccc1-c1[nH]nc2ncc(-c3c(C)noc3C)nc12	nt	nt	nt	nt	4%[176 µM]	nt
O=C(Nc1ccccc1Cl)O/N=C/c1ccc(F)cc1	1%	-7%	-1%	18	0%	10%
Cc1ccc(S(=O)(=O)NC(=O)c2ccc(-c3ccc(C)c4ccccc34)o2)cc1	-2%	?	?	-13	35µM*	0%
CCCC(=O)c1ccc(N2CCCCCC2)c(F)c1	-5%[9.24 µM]	23µM*	?	-8	11%	-1%
CCCCN1CCc2nc(N3CCN(C)CC3)ncc2C1	nt	?	-19%	nt	?	nt
CN(C)S(=O)(=O)c1ccc(Cl)c(C(=O)Nc2ccc(S(=O)(=O)N3CCOCC3)cc2)c1	0%	9.2µM*	10µM*	8	0%	0%
Oc1ccc(/C=N/n2cc(-c3ccccc3)[nH]c2=S)cc1	-4%	?	?	-6	16µM*	4%
CCS(=O)(=O)N1CCC(Cc2nncn2Cc2ccccc2)C1 (configuration not stated)	nt	nt	nt	nt	1%	nt
Cc1ccc(S(=O)(=O)N2CCN(c3ncnc4sccc34)CC2)cc1C	?	5.8µM*	5.8µM*	-18	2%	?
CC(=O)NCC(=O)NC1CCCc2c1cnn2-c1ccc(C(C)(C)C)cc1 (configuration not stated)	-20%	4.1µM*	-15%	37	32%	-13%
CC1(C(=O)NCCC(F)(F)F)Cc2c(-c3cccc(C(F)(F)F)c3)ccnc2O1 (configuration not stated)	5.8µM*	3.3µM*	4.6µM*	0	0%	21µM*
CN1Cc2cccn2CC1CNC(=O)c1ccoc1 (configuration not stated)	nt	nt	nt	nt	126%	nt
COc1ccccc1-c1cc(C(=O)N2CCN(S(=O)(=O)c3ccc(C)cc3)CC2)[nH]n1	-8%	?	23µM*	-10	337%	-9%
CC(C)[C@@H](CSc1ccccc1)N1CCN(Cc2ccccc2)CCC1=O	3%	?	?	-21	0%	-2%
O=C(CCc1nc2ccccc2s1)OCC(=O)c1ccc[nH]1	-6%	-2%	2%	21	4%	8%
CCc1nc2c(OCc3ccc(F)cc3)cccn2c1N(C)C(=O)COc1ccccc1	?	?	21µM*	0	12%	?
O=C(CN1C2=NCCCN2c2ccccc21)c1cccs1	4%	-22%	7%	-19	73%	0%
c1coc(CNc2ncnc3c2[nH]c2ccccc23)c1	nt	14µM*	13µM*	nt	nt	nt
CC(C)c1ccc(N(C(=O)CNC(=O)c2ccco2)C(C(=O)NC2CCCC2)c2cccnc2)cc1 (configuration not stated)	2%	0%	-5%	-70*	3%	1%
CC(=O)N(C1CC(C)C(C#N)(C#N)C1(C#N)C#N)N(C)C (configuration not stated)	?	0.58µM*	0.52µM*	-112*	-2%	-16%
COc1ccc(NS(=O)(=O)c2ccc3c(c2)Cc2ccccc2-3)cn1	?	?	?	-7	-26%	-28%
COc1cc2c(C)nc3c(cnn3-c3ccccc3)c2cc1OC	22%	-22%	-17%	-15	-12%	?
Cc1nc(C)c(C(=O)N2CCCCCNC(=O)[C@@H]3CCC[C@@H]32)s1	nt	nt	nt	nt	49%	nt
O=C(C1CCCC1)N1CCC2(CN[S+](=O)([O-])c3ccccc3N2)C1 (configuration not stated)	nt	nt	nt	nt	49%	nt
SMILES	HT1080 IDH1KD tx	TDP1 cell noCPT	TDP1 cell CPT	IL-1B inflam inh	ALOX12 inh	HT1080-NT tox
O=C(c1sccc1-c1ccccc1)N1CCN(S(=O)(=O)c2ccccc2F)CC1	-1%	?	15µM*	5	22%	0%
COc1cc2cnc(-c3ccccc3)c(-c3ccc([N+](=O)[O-])cc3)c2cc1OC	-1%	?	?	-10	-8%	5%
CCN1CCN(CCCNC(=O)c2cnn(-c3ccc(C)cc3)c2C2CCN(C(=O)OC(C)(C)C)CC2)CC1	nt	?	?	nt	-8%	nt
CCCc1cc(C(=O)NC2CC2)cs1	nt	nt	nt	nt	-1%	nt
COc1ccc(/C=C2\N=C(C(C)(C)C)OC2=O)c(OC)c1	0%	8.2µM*	7.3µM*	31	7%	-1%
O=C(Nc1ccc(Cl)cc1)N1CCN(c2ccc3nnc(-c4ccc(F)cc4)n3n2)CC1	?	21µM*	?	0	-7%	-23%
O=C(NCCc1c[nH]c2ccccc12)c1ccc([N+](=O)[O-])o1	?	23µM*	15µM*	-87*	1%	?
CCOC(=O)[C@]12CCC=C1N(Cc1ccc3c(c1)OCO3)C(=O)[C@H](CC(=O)NCC13CC4CC(CC(C4)C1)C3)C2	?	23µM*	?	?	-7%	?
O=C1NCCN2CC3(CCN(C(=O)Nc4ccc5c(c4)OCCO5)CC3)CC12 (configuration not stated)	nt	nt	nt	nt	155%	nt
S=c1[nH]nc(-c2ccncc2)n1/N=C/C=C/c1ccccc1	-4%	?	-24%	0	?	-6%
O=[N+]([O-])c1cc2c(c([N+](=O)[O-])c1)Nc1ccccc1O2	-4%	7.3µM*	12µM*	?	-25%	?
CC(C)=CCc1cc([C@@H]2CC(=O)c3ccc(O)c(CC=C(C)C)c3O2)ccc1O	?	?	?	-22	?	-1%
CC1CCc2[nH]c3ccc(C(=O)N(C)CC(=O)Nc4ccc(F)cc4)cc3c2C1 (configuration not stated)	?	10µM*	?	i	-10%	-12%
C[N+]1(C)CCC(=C2c3ccccc3CC(=O)c3sccc32)CC1	?	?	26µM*	-6	?	-21%
CCCN1CCC(=O)N([C@H](COc2ccccc2)CC(C)C)CC1	1%	?	?	-9	-16%	-5%
O=S(=O)(c1ccccc1)N1CCN(c2ccnc3cc(Cl)ccc23)CC1	?	?	16µM*	-86*	-6%	-27%
